Structures are written as SMILES. In all, about 360,000 compounds went through this assay and about 700 (0.19%) were called active. Shown is part of a subset that was picked to be rich in actives. A number with no mark means an inactive call.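 Rule for the calls: active = activation above the run's mean over test compounds plus 3 SD (cut at about 23% in these data); inactive = the rest.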

The target of this test is Muscarinic acetylcholine receptor M5 (Homo sapiens) (UniProt P08912). The experiment in a line: CHRM5 activators raising intracellular calcium – CHO-K1 cells, Fluo-8 calcium fluorescence, primary screen (AID 624037).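 Note: signal is peak over basal fluorescence ratio across the kinetic read.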 The conditions noted are these: CHO-K1 hM5 cells, at 3 µM, hits give high values, 0% DMSO wells, 100% maximal acetylcholine response. A general note: A change in cytosolic calcium serves as a functional read-out for many receptors and channels.
Chain of Muscarinic acetylcholine receptor M5 (Homo sapiens) (P08912 whole entry, looked up): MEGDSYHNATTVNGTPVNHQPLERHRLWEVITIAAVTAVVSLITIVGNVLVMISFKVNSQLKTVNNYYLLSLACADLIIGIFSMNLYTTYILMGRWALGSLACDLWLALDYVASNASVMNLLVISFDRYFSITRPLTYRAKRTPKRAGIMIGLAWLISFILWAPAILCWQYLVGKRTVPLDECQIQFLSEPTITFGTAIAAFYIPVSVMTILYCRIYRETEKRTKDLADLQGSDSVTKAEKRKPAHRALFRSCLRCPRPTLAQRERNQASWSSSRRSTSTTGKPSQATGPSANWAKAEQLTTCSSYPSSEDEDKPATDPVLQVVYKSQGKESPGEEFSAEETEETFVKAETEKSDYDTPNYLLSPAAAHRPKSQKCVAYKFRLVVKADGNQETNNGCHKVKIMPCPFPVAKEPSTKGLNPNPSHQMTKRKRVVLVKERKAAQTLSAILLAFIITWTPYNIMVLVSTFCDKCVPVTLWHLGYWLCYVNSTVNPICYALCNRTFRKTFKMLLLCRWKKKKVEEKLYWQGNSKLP
On to `C/C=C/c1ccc(OCC(=O)OCC(=O)Nc2c(C)nn(-c3ccccc3)c2C)c(OC)c1`, for which the activation was 0.8%. As to `CCn1c(-c2ccoc2C)n[nH]c1=S`, the activation is -2.69%. In the case of `COc1ccc(C(=O)NC(Cc2ccc(OC(=O)c3ccc(OC)cc3)cc2)C(=O)O)cc1` (stereo not drawn) it was 0.61%; in that of `Cc1ccc(S(=O)(=O)N2C[C@H]3n4c(=O)ccc(=O)n4C[C@H](OC(=O)NC4CCCC4)[C@@]3(O)C2)cc1`, 0.5%. For the compound `CCOc1ccc(NC(=O)N(CC(C)C)CC(C)C)cc1`, the activation is -3.79%.

For `CCCn1c(=O)c2c(C(F)(F)F)cc(-c3cccs3)nc2n(CCC)c1=O`, the activation was -2.81%. In the case of `COc1ccc(C(C[N+](=O)[O-])n2nc(C)cc2C)cc1` (stereo not drawn) it was 1.97%. With `CCOC(=O)c1sc(NC(=O)CSc2nc(C)cc(C(F)(F)F)n2)c(C#N)c1C` the figure was -3.97%; with `C[C@@H]1CN([C@@H](C)CO)S(=O)(=O)c2ccc(-c3ccc(C(=O)N(C)C)cc3)cc2O[C@@H]1CN(C)Cc1ccccc1C(=O)O`, -0.69%.

For `Cc1ccc(NC(=O)C(C)c2cccc(C(=O)c3ccccc3)c2)cc1` (stereo not drawn), the activation was 5.38%.

Turning to `O=C(CCS(=O)(=O)c1cccc2nonc12)NCCc1ccccc1Cl`, the activation was -0.36%.

In the case of `COC(=O)c1c(NC(=O)c2ccccc2F)sc2c1C(C(=O)OC)CC2` (stereo not drawn), the activation is 0.55%. With `O=C(CCN1C(=O)[C@H]2CC=CC[C@H]2C1=O)NCc1nc(-c2ccccc2)no1` the figure was 0.28%; with `CCOc1ccc(CNC(=O)CCC(=O)N2CCSc3ccccc32)cc1`, 3.47%. With `Cc1ccc(C)c(NS(=O)(=O)c2ccc(OCC(=O)NCc3cccnc3)cc2)c1`, the activation is -1.65%. Regarding `CN(Cc1ccccc1)C(=O)COC(=O)/C=C/c1ccc2c(c1)OCO2`, the activation was 0.5%.

As to `CCc1sc(C(=O)N2CCN(CC(=O)Nc3cccc(F)c3)CC2)cc1C`, the activation was -3.37%.

On to `CCC(=C/c1sc2ccc3ccccc3c2[n+]1C)/C=C1\Sc2ccc3ccccc3c2N1C`, for which the activation is 1.63%. In the case of `COc1ccccc1C(=O)Oc1ccc(N2C(=O)CCC2=O)cc1`, the activation was -1.29%.

As to `COC(=O)c1ccc(OC(=O)c2nn(C)cc2Cl)c(OC)c1`, the activation is -3.16%. In the case of `O=C(Cn1nc(Cc2cccnc2)c2ccccc2c1=O)NCC1CCCO1` (stereo not drawn), the activation is 1.65%. Turning to `CCc1ccc(NC(=O)C(C)OC(=O)/C=C/c2cccc([N+](=O)[O-])c2)cc1` (stereo not drawn), the activation is -0.62%. On to `O=C(/C=C(O)/C=C/c1ccc(O)cc1)/C=C/c1ccc(O)cc1`, for which the activation was 156% (active). Take `CCN(C(=O)COC(=O)c1cc(NS(=O)(=O)c2ccc(Cl)c([N+](=O)[O-])c2)ccc1O)C1CCCCC1`: the activation is 2.95%. Regarding `CCCCC[C@H]1CN(C2CCCCC2)C(=O)[C@@H]1CC(=O)NCc1ccc(OC)cc1`, the activation was -4.19%. With `COc1ccc(-n2c(C)csc2=S)cc1` the figure was -0.99%. Consider `Cc1cccc(C)c1-n1nnnc1C1(C)CCC(=O)N1CCOc1ccccc1` (stereo not drawn), for which the activation is 4.47%. In the case of `COc1ccc(NC(=O)CN2C(=O)COc3ccc(S(=O)(=O)N4CCOCC4)cc32)c(OC)c1` it was 0.4%; in that of `N#CC1(NC(=O)COC(=O)CCN=C2NS(=O)(=O)c3ccccc32)CCCCC1`, -5.2%; in that of `CC(C)[C@H](NC(=O)Nc1ccc(S(N)(=O)=O)cc1)C(=O)O`, -2.17%. In the case of `O=C(/C=C/Nc1ccc(S(=O)(=O)Nc2cnc3ccccc3n2)cc1)c1cccnc1`, the activation was -3.4%.

As for `O=C(CCCN=C1NS(=O)(=O)c2ccccc21)OCC(=O)c1ccc(F)c(F)c1`, the activation is 37.2% (active). With `CC(C)C[C@H]1CNC(=S)N1C[C@H]1CCCN1C[C@H](Cc1ccc(O)cc1)N1C[C@H](Cc2ccc(O)cc2)N(CC2CCCCC2)C1=S`, the activation was -1.54%. With `Cc1cc(C)c2c(c1)cc(C)c1nnc(SCC(=O)Nc3cc(C)on3)n12`, the activation is 3.15%. Consider `CCOc1ccc(NC(=O)CN(C)C(=O)COc2cccc(CC)c2)cc1OCC`, for which the activation was -0.57%. In the case of `Cc1cc(C(=O)NNC(=S)Nc2ccccc2C)cs1` it was -0.42%. As for `C=CCNc1nnc(SCC(=O)N2CCCCC2)c2ccccc12`, the activation was -0.35%. With `C[C@@H]1CN([C@H](C)CO)S(=O)(=O)c2ccc(C#CC3CCCCC3)cc2O[C@H]1CN(C)C(=O)Cc1ccncc1` the figure was 1.87%; with `O=C(COc1ccc([N+](=O)[O-])cc1Cl)Nn1cnnc1`, -0.29%; with `COc1cc(Cl)c(S(=O)(=O)n2cnc(C)c2)cc1Cl`, 0.51%. With `Cc1cc(NC(=O)Nc2ccccc2[N+](=O)[O-])no1` the figure was -2.19%; with `COc1cc(/C=C2/SC(=S)N(Cc3ccccc3)C2=O)cc(OC)c1O`, 24.1% (active); with `Cc1ccccc1NC(=S)NC(=O)Cc1ccc(Cl)cc1`, 25.7% (active). As for `O=C(NCc1cccc(Cl)c1)C1=CC=CN2CCS(=O)(=O)N=C12`, the activation was -4.02%.

For the compound `CC(=O)Oc1ccc(Cn2c(C)c(C(=O)NCc3ccc(C#N)cc3)sc2=O)cc1`, the activation was 47.2% (active).

Consider `O=[N+]([O-])/C=C1\CCCCCN1`, for which the activation is -0.84%. For `CCCCCCCCNS(=O)(=O)CCNC1CCCCC1`, the activation is 2.22%. Turning to `CC(=O)Nc1ccc(S(=O)(=O)N(C)c2ccc(OCC(=O)OCC(=O)N3CCCCC3)cc2)cc1`, the activation was 0.4%.

With `COCC1CCCN(C(=O)c2ccc3oc(C(C)C)nc3c2)C1` (stereo not drawn), the activation is -5.48%. On to `O=C(COC(=O)Cc1ccc(Br)cc1)Nc1ccc(N2CCOCC2)cc1`, for which the activation is 4.95%. Take `Cc1cc(C)cc(NC(=O)N(C)Cc2ccccc2)c1`: the activation is -2.57%. In the case of `O=C(O)c1ccc2c(=O)n3c(nc2c1)/C(=C/c1ccc(OC(F)F)cc1OC(F)F)CC3` it was -3.87%; in that of `COc1cccc(CNc2nc3cc(-c4csc5ccccc45)sc3c(=O)n2C)c1`, -0.3%. In the case of `Cc1ccc(S(=O)(=O)N2CCCC2CO)cc1` (stereo not drawn), the activation was 1.95%. In the case of `CC1CCN(S(=O)(=O)c2ccc3ncn(CC(=O)N(C)C4CCCCC4)c(=O)c3c2)CC1` it was -0.64%; in that of `CCOC(=O)C=Cc1ccc(C(=O)OCC)[nH]1`, 5.25%; in that of `CCCCOC(=O)Nc1nccs1`, 1.28%.

Turning to `CC(C)(C)N(Cc1ccccc1)C(=O)c1ccncc1`, the activation was -0.8%. With `CCn1cc(C(=O)NCC2COc3ccccc3O2)c2cc(OC)c(OC)cc2c1=O` (stereo not drawn) the figure was 1.23%; with `Cc1ccc(CNC(=O)c2cccc3c2C(=O)c2ccc(N4CCC(C)CC4)cc2S3(=O)=O)cc1`, 4.93%.

With `Cn1cccc1C(C#N)c1ccccc1C#N` (stereo not drawn), the activation was -3.67%. For `CN1C(=O)c2cccc3c(N)ccc(c23)C1=O`, the activation is 45.7% (active). As for `Cc1ccccc1C(=O)NCCN=C1NS(=O)(=O)c2ccccc21`, the activation is -1.12%.

Consider `O=C(Nc1cccc(Cl)c1)c1cc(S(=O)(=O)N2CCCCC2)c[nH]1`, for which the activation was 4.63%.

`Cc1ccsc1C1C(C#N)=C(N)OC2=C1C(=O)CC(C)(C)C2` (stereo not drawn): the activation is -3.66%. For `CC(C)CCN1CCN(Cc2cn[nH]c2C2CCCCC2)CC1CCO` (stereo not drawn), the activation is -10.3%. On to `CCC(=O)c1ccc(OCC(=O)N(CC)CC2COc3ccccc3O2)cc1` (stereo not drawn), for which the activation was -1.18%. In the case of `Cc1nccn1CCCNC(=O)CC1C(=O)NCCN1Cc1ccc(Cl)c(F)c1` (stereo not drawn) it was -2.66%.

As for `COc1ccc(-c2n[nH]c(C)c2-c2ccc(OC)c(OC)c2)c(O)c1`, the activation was 29.1% (active).

With `CN(C)c1ccc(C(CNC(=O)c2ccc(F)cc2)c2c[nH]c3ccccc23)cc1` (stereo not drawn), the activation is -4.52%. In the case of `Cn1cc(CNC(=O)c2ccc(OC3CCN(Cc4ccccn4)CC3)cc2)cn1` it was -4.97%; in that of `c1ccc(C(=NNc2nc3ccccc3s2)c2ccccn2)cc1`, 58.8% (active). Consider `CC#CC[N+](C)(C)CCCCCC`, for which the activation is -16.5%. Turning to `CCC(C)C1(C2CCCC2)NC(=O)NC1=O` (stereo not drawn), the activation was -2.24%. For the compound `COc1ccc(-c2onc(C)c2-c2ccc3c(c2)OCCO3)c(O)c1`, the activation was 12.5%. Take `Cc1cccc(C)c1NC(=O)CNC(=O)Cc1ccc(Br)cc1`: the activation was -2.94%. With `CC1(C)OC(=O)C2=C(CC(c3ccccc3)OC2CCc2ccccc2)O1` (stereo not drawn), the activation is -0.45%. On to `CCCCC(=O)Nc1ccc2c(c1)C(=O)NC2=O`, for which the activation was -1.75%. Take `COc1ccc(CCN2C(=O)c3[nH]nc(-c4ccccc4O)c3C2c2ccc(C)cc2)cc1OC` (stereo not drawn): the activation is -2.41%. With `COCCN(C(=O)CCC(=O)Nc1ccccn1)C(C(=O)NCCC(C)C)c1ccc(OC)cc1` (stereo not drawn), the activation was -1.86%. With `O=C(NC(=S)Nc1ccc(Cl)cc1Cl)C1CC1`, the activation was -3.08%. In the case of `COC(=O)CSc1snnc1-c1ccc(Cl)c(Cl)c1` it was -7.41%; in that of `O=C(Cn1cc(C(=O)C2CC2)c2ccccc21)Nc1ccccc1Cl`, 1.64%.
